Measured values published in article PMC7862700, “An all-to-all approach to the identification of sequence-specific readers for epigenetic DNA modifications on cytosine”.

Key:
Assay in all cases: DAPPL (digital affinity profiling via proximity ligation, sequencing); 10 mM Tris-HCl pH 7.5, 50 mM NaCl, 1 mM DTT, 4% glycerol, room temperature, 30 min; GST-TFs on glutathione beads, 16-mer random dsDNA library, 0.1% formaldehyde crosslink after washing; high values mean tight binding
Details in all cases: protein: recombinant; tags: N-terminal GST; dsDNA, one strand shown
FLI1 = biological target: T1, FLI1 (Homo sapiens, UniProt Q01543 1-452)
T1 sequence: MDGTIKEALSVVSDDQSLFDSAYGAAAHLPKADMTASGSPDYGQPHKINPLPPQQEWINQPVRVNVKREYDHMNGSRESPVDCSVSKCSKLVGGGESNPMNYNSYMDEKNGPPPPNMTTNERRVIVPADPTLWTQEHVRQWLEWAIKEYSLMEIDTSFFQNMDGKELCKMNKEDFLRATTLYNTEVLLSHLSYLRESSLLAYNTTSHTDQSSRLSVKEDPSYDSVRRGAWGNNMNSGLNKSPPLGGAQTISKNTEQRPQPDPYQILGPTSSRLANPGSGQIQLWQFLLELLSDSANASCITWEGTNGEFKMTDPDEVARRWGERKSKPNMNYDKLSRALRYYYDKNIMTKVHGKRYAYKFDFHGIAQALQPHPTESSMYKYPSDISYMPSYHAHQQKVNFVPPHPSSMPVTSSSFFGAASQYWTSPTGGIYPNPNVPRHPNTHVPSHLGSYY
Summary of the method: (§1)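 Yeast served to express human transcription factors as GST fusions, which were then captured on glutathione beads and labelled with DNA barcodes. Pooled with a tag-only sample, they were incubated with 200 nmole of a 16-mer random double-stranded DNA library for 30 min at room temperature in Tris/NaCl/DTT/glycerol buffer, washed, crosslinked with 0.1% formaldehyde, ligated by proximity, amplified by PCR and sequenced. Dividing each hexamer's read frequency for a factor by its frequency for the tag-only sample gives the binding signal.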

ELK1 = biological target: T2, ELK1 (Homo sapiens, UniProt P19419 1-428)
T2 sequence: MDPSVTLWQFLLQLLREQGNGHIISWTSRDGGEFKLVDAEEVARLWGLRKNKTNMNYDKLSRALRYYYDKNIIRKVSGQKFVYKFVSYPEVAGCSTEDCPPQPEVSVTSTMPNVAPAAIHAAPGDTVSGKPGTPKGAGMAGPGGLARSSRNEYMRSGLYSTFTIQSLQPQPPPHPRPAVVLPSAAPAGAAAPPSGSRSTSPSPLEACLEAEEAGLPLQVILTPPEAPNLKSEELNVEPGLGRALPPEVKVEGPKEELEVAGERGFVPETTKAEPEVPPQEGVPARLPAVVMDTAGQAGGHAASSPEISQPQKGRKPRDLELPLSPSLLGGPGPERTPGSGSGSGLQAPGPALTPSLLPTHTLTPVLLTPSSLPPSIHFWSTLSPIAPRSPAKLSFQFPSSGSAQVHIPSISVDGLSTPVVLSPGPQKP
Summary of the method: as §1

GABPA = biological target: T3, GABPA (Homo sapiens, UniProt Q06546 1-454)
T3 sequence: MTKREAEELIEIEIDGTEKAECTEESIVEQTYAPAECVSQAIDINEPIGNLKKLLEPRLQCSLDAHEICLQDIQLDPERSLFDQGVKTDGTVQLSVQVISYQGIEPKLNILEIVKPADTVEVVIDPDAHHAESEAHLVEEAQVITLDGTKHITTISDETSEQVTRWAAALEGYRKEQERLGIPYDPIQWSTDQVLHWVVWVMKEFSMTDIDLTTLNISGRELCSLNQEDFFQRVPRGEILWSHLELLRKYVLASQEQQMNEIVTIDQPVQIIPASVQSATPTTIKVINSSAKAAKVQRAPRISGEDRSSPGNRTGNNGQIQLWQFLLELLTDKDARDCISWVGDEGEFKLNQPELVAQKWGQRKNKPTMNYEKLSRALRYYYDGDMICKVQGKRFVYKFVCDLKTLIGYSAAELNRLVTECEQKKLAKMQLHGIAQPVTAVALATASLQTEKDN
Summary of the method: as §1

ERG = biological target: T4, ERG (Homo sapiens, UniProt P11308 1-479)
T4 sequence: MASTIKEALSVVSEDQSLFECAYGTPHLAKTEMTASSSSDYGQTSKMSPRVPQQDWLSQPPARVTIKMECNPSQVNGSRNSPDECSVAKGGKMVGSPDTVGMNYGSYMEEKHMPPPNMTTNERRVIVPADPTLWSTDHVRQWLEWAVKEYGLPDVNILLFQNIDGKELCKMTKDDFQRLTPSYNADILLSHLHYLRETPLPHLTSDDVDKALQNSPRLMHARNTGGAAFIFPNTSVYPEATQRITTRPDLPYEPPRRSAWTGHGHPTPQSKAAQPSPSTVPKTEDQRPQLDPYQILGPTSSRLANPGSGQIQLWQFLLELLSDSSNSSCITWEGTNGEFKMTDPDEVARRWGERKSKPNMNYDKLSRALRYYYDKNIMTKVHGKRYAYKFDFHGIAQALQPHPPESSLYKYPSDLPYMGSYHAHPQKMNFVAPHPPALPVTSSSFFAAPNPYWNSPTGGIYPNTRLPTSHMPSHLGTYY
Summary of the method: as §1

ELF1 = ELF1 (Homo sapiens, UniProt P32519 1-619)
ELF1, sequence (P32519 whole entry): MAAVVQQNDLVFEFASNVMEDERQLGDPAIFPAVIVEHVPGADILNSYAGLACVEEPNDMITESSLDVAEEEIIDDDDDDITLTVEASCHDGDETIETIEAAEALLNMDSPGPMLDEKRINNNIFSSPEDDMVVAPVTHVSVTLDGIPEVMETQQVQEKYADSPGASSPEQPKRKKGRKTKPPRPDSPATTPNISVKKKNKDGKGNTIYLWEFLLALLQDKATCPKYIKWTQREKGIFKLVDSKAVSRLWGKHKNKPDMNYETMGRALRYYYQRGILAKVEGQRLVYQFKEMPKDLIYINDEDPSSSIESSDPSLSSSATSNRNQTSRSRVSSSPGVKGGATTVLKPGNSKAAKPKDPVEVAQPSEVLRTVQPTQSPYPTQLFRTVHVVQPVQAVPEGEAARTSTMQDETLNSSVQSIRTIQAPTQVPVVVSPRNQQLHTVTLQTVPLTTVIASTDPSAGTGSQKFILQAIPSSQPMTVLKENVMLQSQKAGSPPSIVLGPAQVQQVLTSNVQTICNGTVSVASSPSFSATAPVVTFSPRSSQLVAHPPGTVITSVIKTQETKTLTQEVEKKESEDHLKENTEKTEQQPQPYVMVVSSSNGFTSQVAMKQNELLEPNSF
Summary of the method: as §1

EHF = biological target: T5, EHF (Homo sapiens, UniProt Q9NZC4 1-300)
T5 sequence: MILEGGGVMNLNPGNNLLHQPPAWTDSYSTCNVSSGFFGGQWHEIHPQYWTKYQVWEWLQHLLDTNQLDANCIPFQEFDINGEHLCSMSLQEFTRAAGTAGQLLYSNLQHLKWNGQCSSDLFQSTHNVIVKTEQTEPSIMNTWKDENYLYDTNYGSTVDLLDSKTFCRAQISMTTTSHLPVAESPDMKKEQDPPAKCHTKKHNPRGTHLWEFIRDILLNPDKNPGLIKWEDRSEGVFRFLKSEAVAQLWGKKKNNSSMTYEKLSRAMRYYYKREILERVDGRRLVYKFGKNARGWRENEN
Summary of the method: as §1

SPI1 = SPI1 (Homo sapiens, UniProt P17947 1-270)
Summary of the method: as §1

SPIB = SPIB (Homo sapiens, UniProt Q01892 1-262)
SPIB, sequence (Q01892 whole entry): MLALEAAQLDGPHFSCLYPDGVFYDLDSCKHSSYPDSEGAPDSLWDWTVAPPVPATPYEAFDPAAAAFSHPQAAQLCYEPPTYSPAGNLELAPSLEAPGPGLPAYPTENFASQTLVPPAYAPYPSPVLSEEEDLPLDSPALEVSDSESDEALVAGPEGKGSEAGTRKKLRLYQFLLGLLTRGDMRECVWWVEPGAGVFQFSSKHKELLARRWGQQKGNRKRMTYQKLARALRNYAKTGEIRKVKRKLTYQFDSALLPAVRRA
Summary of the method: as §1

ELK3 = biological target: T6, ELK3 (Homo sapiens, UniProt P41970 1-407)
T6 sequence: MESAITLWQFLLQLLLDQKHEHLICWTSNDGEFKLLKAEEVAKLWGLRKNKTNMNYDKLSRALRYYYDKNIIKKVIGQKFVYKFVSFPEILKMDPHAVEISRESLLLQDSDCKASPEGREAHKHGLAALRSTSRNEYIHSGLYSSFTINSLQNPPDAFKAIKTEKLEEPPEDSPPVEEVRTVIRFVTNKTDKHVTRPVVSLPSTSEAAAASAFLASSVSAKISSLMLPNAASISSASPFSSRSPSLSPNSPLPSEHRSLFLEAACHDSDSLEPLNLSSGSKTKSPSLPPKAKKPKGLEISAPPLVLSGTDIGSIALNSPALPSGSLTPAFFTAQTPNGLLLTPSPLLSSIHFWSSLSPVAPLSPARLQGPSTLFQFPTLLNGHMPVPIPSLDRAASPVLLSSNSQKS
Summary of the method: as §1

FEV = biological target: T7, FEV (Homo sapiens, UniProt Q99581 1-238)
T7 sequence: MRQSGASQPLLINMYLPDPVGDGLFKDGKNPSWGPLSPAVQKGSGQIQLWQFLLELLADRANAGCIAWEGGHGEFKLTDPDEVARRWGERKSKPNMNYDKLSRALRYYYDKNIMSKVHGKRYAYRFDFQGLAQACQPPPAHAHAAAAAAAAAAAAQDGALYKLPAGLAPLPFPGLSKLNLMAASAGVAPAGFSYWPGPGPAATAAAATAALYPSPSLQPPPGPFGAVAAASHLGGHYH
Summary of the method: as §1

ETV5 = ETV5 (Homo sapiens, UniProt P41161 1-510)
ETV5, sequence (P41161 whole entry): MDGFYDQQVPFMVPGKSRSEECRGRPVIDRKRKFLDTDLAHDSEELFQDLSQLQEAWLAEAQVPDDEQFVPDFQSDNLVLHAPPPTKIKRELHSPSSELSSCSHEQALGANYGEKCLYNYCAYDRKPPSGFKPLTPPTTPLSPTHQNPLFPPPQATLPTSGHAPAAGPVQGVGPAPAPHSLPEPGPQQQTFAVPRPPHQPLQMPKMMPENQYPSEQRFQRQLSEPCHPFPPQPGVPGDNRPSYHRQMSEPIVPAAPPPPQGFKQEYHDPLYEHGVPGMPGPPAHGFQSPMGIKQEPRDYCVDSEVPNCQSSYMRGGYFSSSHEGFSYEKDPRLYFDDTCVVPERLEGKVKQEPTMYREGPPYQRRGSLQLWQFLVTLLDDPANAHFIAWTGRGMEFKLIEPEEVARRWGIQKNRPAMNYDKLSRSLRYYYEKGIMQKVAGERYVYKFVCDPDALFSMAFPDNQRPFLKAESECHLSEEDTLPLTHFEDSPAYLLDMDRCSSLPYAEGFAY
Summary of the method: as §1

SPIC = biological target: T8, SPIC (Homo sapiens, UniProt Q8N5J4 1-248)
T8 sequence: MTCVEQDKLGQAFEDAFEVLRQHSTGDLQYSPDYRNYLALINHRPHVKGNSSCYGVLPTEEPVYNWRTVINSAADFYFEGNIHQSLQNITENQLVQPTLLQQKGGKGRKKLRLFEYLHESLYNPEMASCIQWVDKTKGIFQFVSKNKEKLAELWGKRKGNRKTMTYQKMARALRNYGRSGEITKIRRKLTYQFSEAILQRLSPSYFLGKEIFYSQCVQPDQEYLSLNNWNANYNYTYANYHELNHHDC
Summary of the method: as §1

ELF4 = ELF4 (Homo sapiens, UniProt Q99607 1-663)
ELF4, sequence (Q99607 whole entry): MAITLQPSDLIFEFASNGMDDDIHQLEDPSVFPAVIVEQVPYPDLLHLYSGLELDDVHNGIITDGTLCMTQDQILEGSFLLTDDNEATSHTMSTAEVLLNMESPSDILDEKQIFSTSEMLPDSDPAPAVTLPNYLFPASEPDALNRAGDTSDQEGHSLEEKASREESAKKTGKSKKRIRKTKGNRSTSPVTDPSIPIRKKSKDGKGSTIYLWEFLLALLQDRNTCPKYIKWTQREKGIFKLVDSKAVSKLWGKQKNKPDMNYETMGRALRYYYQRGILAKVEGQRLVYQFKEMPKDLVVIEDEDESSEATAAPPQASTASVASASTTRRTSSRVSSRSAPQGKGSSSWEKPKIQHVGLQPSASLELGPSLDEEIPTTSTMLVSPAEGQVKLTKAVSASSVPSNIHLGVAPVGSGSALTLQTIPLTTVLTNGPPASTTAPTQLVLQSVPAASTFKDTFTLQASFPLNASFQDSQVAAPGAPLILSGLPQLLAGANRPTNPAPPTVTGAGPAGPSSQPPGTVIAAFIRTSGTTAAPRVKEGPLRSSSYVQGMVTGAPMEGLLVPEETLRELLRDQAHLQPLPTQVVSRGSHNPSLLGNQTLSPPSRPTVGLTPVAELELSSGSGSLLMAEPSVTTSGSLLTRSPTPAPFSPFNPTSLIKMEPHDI
Summary of the method: as §1

ELK4 = biological target: T9, ELK4 (Homo sapiens, UniProt P28324-2 1-405)
T9 sequence: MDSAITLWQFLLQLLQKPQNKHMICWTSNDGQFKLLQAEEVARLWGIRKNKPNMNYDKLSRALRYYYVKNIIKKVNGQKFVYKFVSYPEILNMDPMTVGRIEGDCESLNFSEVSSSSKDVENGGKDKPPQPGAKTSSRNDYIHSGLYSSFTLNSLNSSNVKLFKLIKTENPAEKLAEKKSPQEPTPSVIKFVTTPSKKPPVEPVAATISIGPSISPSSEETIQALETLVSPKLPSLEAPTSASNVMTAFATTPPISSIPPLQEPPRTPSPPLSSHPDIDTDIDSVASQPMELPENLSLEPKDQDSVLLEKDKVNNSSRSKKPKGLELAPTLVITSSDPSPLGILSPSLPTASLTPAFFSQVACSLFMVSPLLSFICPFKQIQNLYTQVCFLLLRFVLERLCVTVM
Summary of the method: as §1

ETV2 = biological target: T10, ETV2 (Homo sapiens, UniProt O00321 1-342)
T10 sequence: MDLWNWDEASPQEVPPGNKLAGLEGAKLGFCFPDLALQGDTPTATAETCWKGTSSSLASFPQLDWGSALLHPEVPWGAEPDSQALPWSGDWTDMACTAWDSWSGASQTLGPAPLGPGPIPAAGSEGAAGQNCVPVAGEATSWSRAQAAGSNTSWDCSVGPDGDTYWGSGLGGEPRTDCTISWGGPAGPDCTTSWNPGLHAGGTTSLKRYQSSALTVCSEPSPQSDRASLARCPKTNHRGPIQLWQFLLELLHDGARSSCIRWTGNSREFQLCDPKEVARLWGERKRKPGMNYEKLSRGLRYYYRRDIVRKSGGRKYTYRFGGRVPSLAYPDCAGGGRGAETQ
Summary of the method: as §1

ELF3 = biological target: T11, ELF3 (Homo sapiens, UniProt P78545 1-371)
T11 sequence: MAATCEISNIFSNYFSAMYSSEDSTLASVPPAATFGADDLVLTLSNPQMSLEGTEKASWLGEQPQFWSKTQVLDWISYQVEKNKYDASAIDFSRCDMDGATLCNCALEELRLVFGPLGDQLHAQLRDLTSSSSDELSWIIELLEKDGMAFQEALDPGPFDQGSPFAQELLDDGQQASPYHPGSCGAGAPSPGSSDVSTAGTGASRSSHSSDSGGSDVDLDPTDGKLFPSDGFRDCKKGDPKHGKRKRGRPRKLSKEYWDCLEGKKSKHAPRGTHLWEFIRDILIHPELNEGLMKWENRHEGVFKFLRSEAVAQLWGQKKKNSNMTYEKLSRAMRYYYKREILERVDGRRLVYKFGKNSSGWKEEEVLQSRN
Summary of the method: as §1

ETV1 = ETV1 (Homo sapiens, UniProt P50549 1-477)
ETV1, sequence (P50549 whole entry): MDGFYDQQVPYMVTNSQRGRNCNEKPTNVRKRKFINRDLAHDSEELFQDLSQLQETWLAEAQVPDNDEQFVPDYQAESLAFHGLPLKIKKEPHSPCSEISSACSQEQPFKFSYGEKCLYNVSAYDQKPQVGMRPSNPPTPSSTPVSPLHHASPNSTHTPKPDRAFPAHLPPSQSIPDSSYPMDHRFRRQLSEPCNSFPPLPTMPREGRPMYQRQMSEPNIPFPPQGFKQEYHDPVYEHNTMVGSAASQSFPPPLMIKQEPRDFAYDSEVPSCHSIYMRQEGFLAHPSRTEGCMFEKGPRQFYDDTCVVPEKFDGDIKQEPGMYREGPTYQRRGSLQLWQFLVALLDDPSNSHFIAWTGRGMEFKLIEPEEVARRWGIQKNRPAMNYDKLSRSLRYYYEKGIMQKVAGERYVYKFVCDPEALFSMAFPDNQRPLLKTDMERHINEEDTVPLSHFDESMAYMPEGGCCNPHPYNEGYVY
Summary of the method: as §1

Sequence	binding signal (FLI1)	binding signal (ELK1)	binding signal (GABPA)	binding signal (ERG)	binding signal (ELF1)	binding signal (EHF)	binding signal (SPI1)	binding signal (SPIB)	binding signal (ELK3)	binding signal (FEV)	binding signal (ETV5)	binding signal (SPIC)	binding signal (ELF4)	binding signal (ELK4)	binding signal (ETV2)	binding signal (ELF3)	binding signal (ETV1)
AAGTGC	1.32 fold enrichment (6-mer frequency, TF over GST control)	1.33 fold enrichment (6-mer frequency, TF over GST control)	1.13 fold enrichment (6-mer frequency, TF over GST control)	1.32 fold enrichment (6-mer frequency, TF over GST control)	1.28 fold enrichment (6-mer frequency, TF over GST control)	1.34 fold enrichment (6-mer frequency, TF over GST control)	1.67 fold enrichment (6-mer frequency, TF over GST control)	1.34 fold enrichment (6-mer frequency, TF over GST control)	1.39 fold enrichment (6-mer frequency, TF over GST control)	1.32 fold enrichment (6-mer frequency, TF over GST control)	1.33 fold enrichment (6-mer frequency, TF over GST control)	1.5 fold enrichment (6-mer frequency, TF over GST control)	1.29 fold enrichment (6-mer frequency, TF over GST control)	1.21 fold enrichment (6-mer frequency, TF over GST control)	1.35 fold enrichment (6-mer frequency, TF over GST control)	1.33 fold enrichment (6-mer frequency, TF over GST control)	1.25 fold enrichment (6-mer frequency, TF over GST control)
TGTGCC	1.17 fold enrichment (6-mer frequency, TF over GST control)	1.2 fold enrichment (6-mer frequency, TF over GST control)	1.07 fold enrichment (6-mer frequency, TF over GST control)	1.17 fold enrichment (6-mer frequency, TF over GST control)	1.21 fold enrichment (6-mer frequency, TF over GST control)	1.02 fold enrichment (6-mer frequency, TF over GST control)	1.06 fold enrichment (6-mer frequency, TF over GST control)	1.04 fold enrichment (6-mer frequency, TF over GST control)	1.3 fold enrichment (6-mer frequency, TF over GST control)	1.2 fold enrichment (6-mer frequency, TF over GST control)	1.21 fold enrichment (6-mer frequency, TF over GST control)	1.12 fold enrichment (6-mer frequency, TF over GST control)	1.17 fold enrichment (6-mer frequency, TF over GST control)	1.32 fold enrichment (6-mer frequency, TF over GST control)	1.23 fold enrichment (6-mer frequency, TF over GST control)	1.03 fold enrichment (6-mer frequency, TF over GST control)	1.05 fold enrichment (6-mer frequency, TF over GST control)
AGTGTT	1.05 fold enrichment (6-mer frequency, TF over GST control)	1.16 fold enrichment (6-mer frequency, TF over GST control)	1.14 fold enrichment (6-mer frequency, TF over GST control)	1.15 fold enrichment (6-mer frequency, TF over GST control)	1.08 fold enrichment (6-mer frequency, TF over GST control)	1.02 fold enrichment (6-mer frequency, TF over GST control)	1.32 fold enrichment (6-mer frequency, TF over GST control)	1.15 fold enrichment (6-mer frequency, TF over GST control)	–	1.02 fold enrichment (6-mer frequency, TF over GST control)	1.06 fold enrichment (6-mer frequency, TF over GST control)	1.18 fold enrichment (6-mer frequency, TF over GST control)	1.05 fold enrichment (6-mer frequency, TF over GST control)	1.08 fold enrichment (6-mer frequency, TF over GST control)	1.07 fold enrichment (6-mer frequency, TF over GST control)	1.26 fold enrichment (6-mer frequency, TF over GST control)	1.06 fold enrichment (6-mer frequency, TF over GST control)
